# Results reported in PubChem BioAssay (NCATS).
# Several values for one entry are separate records, joined by “and”; a condition that tells them apart may be missing. Equal entries are not always repeated. A number with no mark means an inactive call. Results filed as inconclusive are left out. Entries that show only a call come without a potency. Activity calls are given as the source filed them. The call rests on the fitted dose curve; in most records, active means well fitted curve in the direction sought with a large enough effect; inconclusive means small, poorly fitted or top-dose-only effect, or another doubt; inactive means no such curve, though single readings can be large; an effect the other way counts as inactive or inconclusive.
# Tests used:
# [1] = Cellular Toxicity (caspase-3) HepG2 (AID 654);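 further: cells exposed to compound for 16 hours before reading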
# How it was run: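 HepG2 cells (1500/well) were treated 16 h at 37 °C in complete medium, then caspase 3/7 activity was read by Caspase-Glo luminescence. Data were normalized to DMSO and 100 uM tamoxifen; AC50 came from Hill-equation fits of qHTS concentration-response.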
# [2] = Cellular Toxicity (caspase-3) Jurkat (AID 655);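 further: cells exposed to compound for 16 h at 37 °C before reading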; further: potency means the concentration at half of the fitted maximal effect
# How it was run: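 Jurkat cells (5000/well) in complete medium were treated with compounds for 16 hr at 37 °C, then Caspase-Glo 3/7 luminescence was read after 20 min at room temperature. Data normalized to DMSO (basal) and 100 uM tamoxifen (100%); AC50 from Hill fit.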
# [3] = Cellular Toxicity (caspase-3) HUV-EC-C (AID 656)
# How it was run: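 HUV-EC-C endothelial cells, 1000/well, were pre-incubated 5 hr at 37°C, then exposed to compounds for 16 hr at 37°C. Caspase-Glo 3/7 luminescence was read after 20 min at room temperature. AC50 came from Hill fits, normalized to DMSO and 100 uM tamoxifen.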
# [4] = Cellular Toxicity (caspase-3) SHSY5Y (AID 657)
# How it was run: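 SH-SY5Y human neuroblastoma cells (1500/well) were treated with compounds for 16 h at 37 °C, then Caspase-Glo 3/7 luminescence was read after 1 h at room temperature. Data normalized to DMSO and 10 uM staurosporine; AC50 from Hill fits.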
# [5] = Cellular Toxicity (caspase-3) BJ (AID 658); settings: Potency: caspase-3 activation
# How it was run: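 BJ human foreskin fibroblasts, 1000 cells/well, treated 16 hours at 37 °C in complete medium; caspase 3/7 activity by Caspase-Glo luminescence after 1 hr at room temperature. Normalized to DMSO and 10 uM staurosporine; AC50 from Hill fits.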
# [6] = Cellular Toxicity (caspase-3) MRC-5 (AID 659)
# How it was run: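 MRC-5 human normal lung fibroblasts, 1500 cells/well, treated 16 h at 37 °C in complete medium. Caspase 3/7 measured by Caspase-Glo luminescence after 1 h at room temperature. Normalized to DMSO and 10 uM staurosporine; AC50 from Hill fit.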
# [7] = Cellular Toxicity (caspase-3) Mesangial (AID 660)
# How it was run: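 Human renal glomerular mesangial cells, 1000/well, 5 h at 37 C before 16 h compound treatment. Caspase-Glo 3/7 luminescence after 20 min; normalized to DMSO and 100 uM tamoxifen, AC50 from Hill fit.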
# [8] = Cellular Toxicity (caspase-3) SK-N-SH (AID 661); settings: SK-N-SH caspase-3 activation, qHTS; caspase-3 activation: at 91.7 µM (top of the series), DMSO as zero, staurosporine as full
# How it was run: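 Human SK-N-SH neuroblastoma cells, 1500/well, were exposed to compounds for 16 hours at 37 °C. Caspase-Glo 3/7 luminescence was normalized to DMSO (basal) and 10 uM staurosporine (100%), and AC50 came from a Hill fit.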
# [9] = Cellular Toxicity (caspase-3) H-4-II-E (AID 663);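 further: cells exposed to compound for 16 hr before readout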
# How it was run: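 Rat hepatoma H-4-II-E cells (1500/well) plated 5 hr, then exposed to compound titrations for 16 hr at 37 °C. Caspase-Glo 3/7 luminescence read after 20 min at RT; data normalized to DMSO and 100 uM tamoxifen, AC50 from Hill fits.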
# [10] = Cellular Toxicity (caspase-3) Hek293 (AID 664); settings: HEK293 caspase-3 activation, DMSO = 0%, 100 µM tamoxifen = 100%; at 92.2 µM (top of the series);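 further: cells exposed to compound for 16 h at 37 °C before readout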
# How it was run: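 HEK293 cells in complete medium treated 16 h at 37 °C, then Caspase-Glo 3/7 luminescence read after 20 min at room temperature. Normalized to DMSO and 100 uM tamoxifen; AC50 from Hill fit of concentration-response.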
# [11] = Cellular Toxicity (caspase-3) N2a (AID 665);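 further: compound exposure lasted 16 h at 37 °C before readout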
# How it was run: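 Mouse N2a neuroblastoma cells, 1500 per well, treated 16 h at 37 °C in complete medium; caspase-3/7 activity by Caspase-Glo luminescence after 1 h. Normalized to DMSO and 10 uM staurosporine; AC50 from Hill fits.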
# [12] = Cellular Toxicity (caspase-3) NIH 3T3 (AID 666);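 further: caspase signal read after 16 h compound exposure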
# How it was run: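 Mouse NIH 3T3 fibroblasts (1000/well) treated 16 h at 37 C; caspase-3/7 activity measured by Caspase-Glo 3/7 luminescence after 20 min. Normalized to DMSO and 100 uM tamoxifen; AC50 from Hill fits.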
# [13] = Cellular Toxicity (caspase-3) Renal Proximal Tubule (AID 667);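 further: cells exposed to compound for 16 hours at 37 °C before detection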
# How it was run: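 Primary rat proximal tubule cells, 1000/well, 5 h plating at 37 °C, then compound 16 h at 37 °C. Caspase-Glo 3/7 reagent, 1 h RT, luminescence. Normalized to DMSO (basal) and 10 uM staurosporine (100%); Hill-fit AC50.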
# [14] = target: Cytochrome P450 3A4 (Homo sapiens) (UniProt P08684); assay: qHTS Assay for Activators of Cytochrome P450 3A4 (AID 885); further: nearly all actives have a fitted effect of over 65% in size
# Chain of Cytochrome P450 3A4 (Homo sapiens) (P08684 whole entry, looked up): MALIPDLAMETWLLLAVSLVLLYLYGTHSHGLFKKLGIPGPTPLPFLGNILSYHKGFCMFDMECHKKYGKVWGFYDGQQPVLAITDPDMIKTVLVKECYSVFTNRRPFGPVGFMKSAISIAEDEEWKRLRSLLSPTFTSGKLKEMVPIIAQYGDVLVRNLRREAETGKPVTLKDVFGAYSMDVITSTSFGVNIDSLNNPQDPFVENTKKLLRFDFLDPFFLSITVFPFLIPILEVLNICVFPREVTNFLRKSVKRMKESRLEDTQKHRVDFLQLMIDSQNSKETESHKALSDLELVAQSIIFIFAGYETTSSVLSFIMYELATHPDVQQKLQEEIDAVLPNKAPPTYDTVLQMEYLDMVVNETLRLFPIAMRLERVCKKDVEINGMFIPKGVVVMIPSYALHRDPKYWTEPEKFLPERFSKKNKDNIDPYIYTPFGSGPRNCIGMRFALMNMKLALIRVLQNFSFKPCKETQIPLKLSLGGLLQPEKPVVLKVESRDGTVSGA
# How it was run: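 Steps: enzyme/substrate mix dispensed; compound added, 10 min RT; NADPH regeneration solution added, 60 min RT; luciferin detection buffer stops reaction; 20 min later luminescence measured.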
# [15] = Confirmation and Secondary Assay for Modulators of Hemoglobin Beta Chain Splicing at IVS2 654 locus (AID 910);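 further: HeLa cells stably carrying EGFP split by mutant beta-globin IVS2-654 intron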;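 further: potency means the concentration at half of the fitted maximal effect; potency of activators that raise GFP signal by restoring correct splicing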
# How it was run: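 HeLa cells stably expressing EGFP interrupted by β-globin IVS2-654 intron, seeded overnight in Opti-MEM/2% FCS, then treated 2 days at 37 °C. Restored splicing read as total peak GFP intensity per well by laser scanning cytometry (488 nm excitation, 500–520 nm emission); 500 nM antisense PNA as control.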
# [16] = target: Cytochrome P450 3A4 (Homo sapiens) (UniProt P08684); assay: qHTS Assay for Inhibitors and Substrates of Cytochrome P450 3A4 (AID 884); further: nearly all actives have a fitted effect of over 50% in size
# How it was run: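 20 nM human CYP3A4 with 25 uM Luciferin-PPXE (at KM) in 200 mM KPO4, preincubated 10 min with compound; NADPH regeneration started a 60 min RT reaction. Luciferin detected by luminescence, normalized to 57 uM ketoconazole as full inhibition.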
Structure (SMILES),outcome [1],Potency [2],outcome [3],Potency [4],Potency [5],outcome [6],outcome [7],Potency [8],outcome [9],caspase-3 activation [10],outcome [11],outcome [12],outcome [13],Potency [14],Potency [15],Potency [16]
CO,inactive,inactive,inactive,inactive,inactive,inactive,inactive,inactive,inactive,-0.124%,inactive,inactive,inactive,–,–,–
CC(C)(C)CC(C)(C)c1ccc(OCCO)cc1,inactive,inactive,inactive,inactive,inactive,inactive,inactive,inactive,inactive,5.17%,inactive,inactive,inactive,inactive,–,–
CCCCO,inactive,inactive,inactive,inactive,inactive,inactive,inactive,inactive,inactive,0.832% and 0.952%,inactive,inactive,inactive,–,–,–
[O-][N+](=Nc1ccccc1)c1ccccc1,inactive,inactive,inactive,inactive,inactive,inactive,inactive,inactive,inactive,0.871%,inactive,inactive,inactive,–,–,–
Nc1nccs1,inactive,inactive,inactive,inactive,inactive,inactive,inactive,inactive,inactive,0.166%,inactive,inactive,inactive,–,inactive,–
COC(=O)c1ccccc1O,inactive,inactive,inactive,inactive,inactive,inactive,inactive,inactive,inactive,0.0886%,inactive,inactive,inactive,–,–,–
c1ccc2ccccc2c1,inactive,inactive,inactive,inactive,inactive,inactive,inactive,inactive,inactive,-0.432%,inactive,inactive,inactive,–,–,inactive
NC(N)=O,inactive,inactive,inactive,inactive,inactive,inactive,inactive,inactive,inactive,1.05%,inactive,inactive,inactive,–,inactive,–
C[C@H](CCC(=O)O)[C@H]1CC[C@H]2[C@@H]3CC[C@@H]4C[C@H](O)CC[C@]4(C)[C@H]3C[C@H](O)[C@]12C,inactive,inactive,inactive,inactive,inactive,inactive,inactive,inactive,inactive,-1.48%,inactive,inactive,inactive,–,–,–
Cc1ncc[nH]1,inactive,inactive,inactive,inactive,inactive,inactive,inactive,inactive,inactive,-0.913%,inactive,inactive,inactive,–,–,–
NCCN,inactive,inactive,inactive,inactive,inactive,inactive,inactive,inactive,inactive,0.975%,inactive,inactive,inactive,–,–,–
C[C@H]1O[C@@H](O[C@H]2[C@@H](O)C[C@H](O[C@H]3[C@@H](O)C[C@H](O[C@H]4CC[C@@]5(C)[C@H](CC[C@@H]6[C@@H]5C[C@@H](O)[C@]5(C)[C@@H](C7=CC(=O)OC7)CC[C@]65O)C4)O[C@@H]3C)O[C@@H]2C)C[C@H](O)[C@@H]1O,inactive,0.0126 µM (active),inactive,inactive,inactive,inactive,inactive,inactive,inactive,-3.59%,inactive,inactive,inactive,–,–,–
Oc1cccc(O)c1O,inactive,inactive,inactive,inactive,inactive,inactive,inactive,inactive,inactive,1.35%,inactive,inactive,inactive,–,–,–
OCc1ccccc1,inactive,inactive,inactive,inactive,inactive,inactive,inactive,inactive,inactive,-0.432%,inactive,inactive,inactive,–,–,–
Nc1ccc(N=Nc2ccccc2)c(N)n1,inactive,inactive,inactive,inactive,inactive,inactive,inactive,inactive,inactive,-7.28%,inactive,–,inactive,inactive,15.8 µM (active),–
OB(O)O,inactive,inactive,inactive,inactive,inactive,inactive,inactive,inactive,inactive,-1.81%,inactive,inactive,inactive,–,–,inactive
OCC(O)CO,inactive,inactive,inactive,inactive,inactive,inactive,inactive,inactive,inactive,3.75% and 1.59%,inactive,inactive,inactive,–,–,inactive
CO/N=C(/C(=O)N[C@@H]1C(=O)N2C(C(=O)O)=C(COC(N)=O)CS[C@H]12)c1ccco1,inactive,inactive,inactive,inactive,inactive,inactive,inactive,inactive,inactive,0.731%,inactive,inactive,inactive,–,–,–
Cc1ccc(S(=O)(=O)O)cc1C,inactive,inactive,inactive,inactive,inactive,inactive,inactive,inactive,inactive,0.165%,inactive,inactive,inactive,–,–,–
OC[C@H]1O[C@@H]2O[C@H]3[C@H](O)[C@@H](O)[C@@H](O[C@H]4[C@H](O)[C@@H](O)[C@@H](O[C@H]5[C@H](O)[C@@H](O)[C@@H](O[C@H]6[C@H](O)[C@@H](O)[C@@H](O[C@H]7[C@H](O)[C@@H](O)[C@@H](O[C@H]1[C@H](O)[C@H]2O)O[C@@H]7CO)O[C@@H]6CO)O[C@@H]5CO)O[C@@H]4CO)O[C@@H]3CO,inactive,inactive,inactive,inactive,inactive,inactive,inactive,inactive,inactive,0.542%,inactive,inactive,inactive,–,–,–
